# Epigenetic reg = regulators of epigenetic silencing causing reporter derepression in mouse cells; murine LDR cells, GFP reporter derepression, 30 h; Potency, µM (highest dose often 53.9 µM), for the others: at the top dose GFP activation, hits mostly activators; 280,000 tested, 0.2% active; AID 1865; active = well fitted activation curve with a large enough effect; inconclusive = small, poorly fitted or top-dose-only effect; note: potency is the fitted concentration of half-maximal effect; % of control where 0% means no effect; nearly all actives have a fitted effect of over 60% in size
#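 In this reporter-derepression format, murine cells bearing a silenced integrated CMV-GFP locus incubate with test compound (30 h, 37 C), then are washed and imaged; fluorescent objects of 20–120 um count as induced cells.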
# Menin MLL FP FL = inhibitors of human menin-MLL interaction, wild-type MLL peptide | Fluorescence polarization, fluorescein-MLL peptide displacement from menin | FP activity change, % at 61.4 µM | 290,000 tested, under 10 active | AID 1766; active = well fitted curve in the direction sought with a large enough effect in the polarisation, not every such curve was filed as active; inconclusive = small, poorly fitted or top-dose-only effect, or effect the other way, or a change in a side signal; inactive = no such curve, though single readings can be large or run the other way; the % refers to the polarisation; note: % of control where 0% means no effect
# Menin-MLL TR inh = menin-MLL binding inhibition, Texas Red mutant peptide. Menin + Texas Red MLL mutant peptide, fluorescence polarization. Potency, µM (titrated, usually from 61.6 µM), inactives show top-dose FP activity change, negative = inhibition, most hits filed as inhibitors. 270,000 tested, 0.23% active. AID 1768; active = well fitted inhibition curve with a large enough effect in the polarisation, with a control signal flat, not every such curve was filed as active; inconclusive = small, poorly fitted or top-dose-only effect, or effect the other way, or a change in a side signal; inactive = no such curve, though single readings can be large or run the other way; the % refers to the polarisation; note: potency is the fitted concentration of half-maximal effect; % of control where 0% means no effect
# MLL CXXC-DNA inh = blocks binding of human MLL CXXC domain to DNA; Potency, µM (titrated, usually from 115 µM), without a hit: top-dose activity change, negative = inhibition, actives largely listed as inhibitors; AID 2662; 290,000 tested, 0.037% active; MLL-CXXC / FITC-HOXA9 DNA fluorescence polarization; active = well fitted inhibition curve with a large enough effect in the polarisation, with a control signal flat, not every such curve was filed as active; inconclusive = small, poorly fitted or top-dose-only effect, or effect the other way, or a change in a side signal; inactive = no such curve, though single readings can be large or run the other way; the % refers to the polarisation; note: potency is the fitted concentration of half-maximal effect
#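 Purified MLL-CXXC (added from a 7 uM solution) was preincubated 5 min at ambient with pinned compounds in 50 mM Tris-HCl pH 7.5, 50 mM NaCl, 1 mM DTT, 0.05% BSA. Fluorescein-labeled HOX-A9 DNA (50 nM solution) followed, 30 min, then polarization read.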
# ClpP mod = qHTS Assay for Activators of ClpP. Potency, µM (highest dose often 57.5 µM), for inactives: at the highest dose activity change, negative = active. purified B. subtilis ClpP, FRET peptide cleavage, 20 min. 340,000 tested, 1.9% active. ATP-dependent Clp protease proteolytic subunit (Bacillus subtilis (strain 168)), P80244; active = well fitted falling curve with a large enough effect; inconclusive = small, poorly fitted or top-dose-only effect; inactive = no such curve, though single readings can be large or run the other way; note: potency is the fitted concentration of half-maximal effect; the source files actives as falling curves though it sought activators and does not explain the sign; nearly all actives have a fitted effect of over 65% in size
# Target sequence (P80244 whole entry, looked up): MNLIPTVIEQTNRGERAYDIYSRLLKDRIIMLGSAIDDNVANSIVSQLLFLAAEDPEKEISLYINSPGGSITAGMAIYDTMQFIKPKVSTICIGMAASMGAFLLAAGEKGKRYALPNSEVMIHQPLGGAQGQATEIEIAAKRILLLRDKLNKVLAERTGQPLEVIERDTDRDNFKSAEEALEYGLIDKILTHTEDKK
#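 Purified B. subtilis ClpP, 10 microg/mL final in Tris/HCl pH8 with KCl, BSA, glycerol and Tween-20, cleaved an Abz/nitrotyrosine-quenched decapeptide. Fluorescence (ex 320, em 430) was read at 0 and 20 min at room temperature. Delta was normalized to 5.8 microM ADEP and DMSO/no-enzyme controls.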
# PINK1 expr mod = changes PINK1 expression; Potency, µM (top dose mostly 76.6 µM), for inactives: at the top dose activation (PINK1 increase), most hits filed as activators; 410,000 tested, 0.2% active; AID 624263; PINK1 immunofluorescence, high-content cytometry, 24 h; active = well fitted activation curve with a large enough effect; inconclusive = small, poorly fitted or top-dose-only effect; cell line not stated here; note: potency is the fitted concentration of half-maximal effect; % of control where 0% means no effect; nearly all actives have a fitted effect of over 65% in size
#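 PINK1 protein level read as immunofluorescence by microplate cytometer in a fixed, stained stable cell line after 24 h exposure to five compound concentrations, with CCCP as control.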
# The depositor's hits bear a star; u = inconclusive; x = not tested or not shown; ! = not confirmed by another sample; [ ] = another dose, or the depositor's remark. Sampled rows, rich in hits. Any-hit rate of the full collection: about 1.9%.
SMILES,Epigenetic reg,Menin MLL FP FL,Menin-MLL TR inh,MLL CXXC-DNA inh,ClpP mod,PINK1 expr mod
COc1ccc2nc(N3C(=O)/C(=C/c4ccc(Cl)cc4)NC3=S)sc2c1,u,u,0%,25%,1%,22µM*
NS(=O)(=O)c1cccc(NC(=O)Cn2cnc3ccccc3c2=O)c1,-1%,3,x,8%,-1%,11µM*
Cc1[nH]c2ccccc2c1Cc1n[nH]c(=S)o1,1%,0,4%,3%,-7%,2%
COc1ccc2[nH]c(=O)c(CN(Cc3cccs3)Cc3nnnn3C(C)(C)C)cc2c1,-8%,1,0%,13%,32µM*,3%[38.3 µM]
O=C(COC(=O)/C=C/c1cccs1)Nc1nc(-c2ccccc2)cs1,1%,5,-16%,-6%,x,5%
Cc1ccc2cc(CN(Cc3ccc4c(c3)OCO4)Cc3nnnn3Cc3ccco3)c(=O)[nH]c2c1,-3%,9,2%,10%,-11%,4%
O=c1oc2cc(O)ccc2cc1-c1ccccc1,x,18,10%,7%,4%,2%
CCC(C)Sc1cc(C(F)(F)F)c(C(=O)Nc2ccc(Cl)cc2)cn1 (stereo unspecified),0%,4,x,5%,x,18µM*
Cc1occc1-c1nnc(SCC(=O)Nc2nc(C(C)(C)C)cs2)o1,2%,0,5%,3%,0%,14µM*
COc1ccc(-c2nc(CSCC(=O)NCCC3=CCCCC3)c(C)o2)cc1OC,-2%,-4,-14%,0%,25µM*,2%
COc1ccc(Cc2nc3ccc(C(=O)NCCn4ccnc4C)cc3o2)cc1OC,x,-2,4%,3%,32µM*,2%
Cc1ccc(CNc2nc3c([nH]2)c(=O)n(C)c(=O)n3C)cc1,5%,0,1%,5%,20µM*,-1%
COc1ccc(Oc2nc3c(C)cccn3c(=O)c2/C=C(\C#N)c2nc3ccccc3[nH]2)cc1,4µM*,x,x,x,1%,u
CC(=O)Nc1ccc(S(=O)(=O)N2CCN(c3nc(NC4CCCC4)c4ccccc4n3)CC2)cc1,u,4,42%,39%,28µM*,-2%
COc1ccccc1N1CCN(c2nc(CNC(=O)c3ccc4c(c3)OCO4)nc3ccccc23)CC1,x,x,x,x,x,-1%
Cc1cc2c(c(-c3nc4ccccc4s3)c1)OC(CNC(=O)c1occc1C)C2 (stereo unspecified),x,x,x,x,x,1%
COc1ccc(-c2nnc(-c3cccs3)o2)cc1OC,0%,1,-14%,-3%,32µM*,-3%[38.3 µM]
CC(=O)c1ccc(F)c(-c2cc(C)cc3c2OC(CNC(=O)c2ccnn2C)C3)c1 (stereo unspecified),x,x,x,x,x,-1%
COc1ccc(-c2nc3cnc(Nc4ccccc4)nc3n(CCC#N)c2=O)cc1,x,u,-26%,x,x,11µM*
CCCCN(CCC#N)c1ccc(/C=C/c2ccnc3ccccc23)cc1,x,x,x,x,1%,x
CCNC(=S)N(Cc1ccco1)Cc1cc2cc3c(cc2[nH]c1=O)OCCO3,0%,2,-6%,u,28µM*,1%
COc1ccc(N/C=C\C(=O)c2ccc(Br)cc2)cc1OC,u,-1,5%,28%,1%,40µM*
COc1ccccc1N1CCN(CCn2c(=O)c3c(c4ccccc4n3C)n(C)c2=O)CC1,1%,x,x,x,x,x
CCC1CN(CCNC(=O)c2cccnc2OC)Cc2cc(OC)ccc2O1 (stereo unspecified),x,x,x,x,x,0%
CCOC(=O)C1CCN(C(=O)c2cc3cc4cc(OC)ccc4nc3o2)CC1,-1%,-2,-4%,-6%,18µM*,-1%
SMILES,Epigenetic reg,Menin MLL FP FL,Menin-MLL TR inh,MLL CXXC-DNA inh,ClpP mod,PINK1 expr mod
NC(=O)SCC(=O)Nc1cccc(Cl)c1,3%,10,22µM*,12%,1%,8%
O=C(Nc1ccc(OC(F)F)c(Cl)c1)c1ccccn1,-1%,0,10%,-3%,-4%,0%
Cc1ccc(C)c(N2CCN(CCCNC(=O)Cn3c(-c4cccs4)cc4ccccc43)CC2)c1,-1%,x,x,x,28µM*,12%
O=c1c2c(nc3cc(-c4ccc(Br)cc4)[nH]n13)CCCC2,-1%,1,-22%,-1%,x,1%
CCCCOc1ccc(CC(=O)NOC)cc1,x,x,x,x,2%,0%
CC(=O)c1ccc(-c2ccc3c4c(ccc3c2)OC(CNC(=O)C(C)N2CCOCC2)C4)s1 (stereo unspecified),x,x,x,x,x,-1%
Cc1ccc(NC(=O)CN(C)C(=O)c2ccc(Sc3nncn3C)c([N+](=O)[O-])c2)cc1,x,x,x,x,-1%,1%
Cc1ccc2c(n1)sc1c(-c3ccccc3)c(C#N)c(N)nc12,u,1,-11%,-28%,35µM*,8%
O=C(N/N=C/c1ccccc1)c1ccc(-c2ccccc2)cc1,x,-1,u,17%,-2%,0%
Cc1nc(NC(=O)c2cccc(-c3cc4ccccc4oc3=O)c2)ccc1Br,u,0,-1%,5%,-5%,-1%
CCCN1CCN(c2cc3c(cc2F)c(=O)c(S(=O)(=O)c2ccc(Cl)cc2)cn3C)CC1,0%,x,x,x,16µM*,2%
CCCc1nc2cccnc2n1C1CCN(C(=O)Cn2nccc2C)CC1,x,x,x,x,x,0%
Cc1cccc(/C=N/NC(=O)Cc2cccs2)c1,-3%,-2,x,6%,x,5%
CCN1CCN(C(=O)c2ccc(Cn3c(=O)[nH]c4cc(OC)c(OC)cc4c3=O)cc2)CC1,-3%,0,-5%,18%,16µM*,1%
FC(F)(F)c1cc(-c2ccccc2)nc2ncnn12,0%,1,12%,7%,28µM*,x
CC1=Nc2ccc(C)c3nc(C)cc(c23)N1c1ccc(C)cc1,x,x,x,x,-17%,0%
O=C(Nc1ccccc1C(=O)NCc1ccco1)NC1CCCCC1,-1%,1,-3%,-1%,20µM*,2%
Cc1ccc(OC(=O)c2ccccc2)cc1C,x,x,x,x,28µM*,12%
CCN(CC(=O)NCCc1ccc(F)cc1)Cc1nc2ccccc2c(=O)[nH]1,-2%,4,x,-17%,-1%,-2%
Nc1ccc(/C=C/c2ccnc3ccccc23)cc1[N+](=O)[O-],x,x,x,x,-1%,3%
O=S(=O)(c1ccc(S(=O)(=O)N2CCN(C3CCCCC3)CC2)cc1)N1CCCCCC1,13%,35,1%,0%,0%,7%[38.3 µM]
CCN(c1ccc(OC)cc1)S(=O)(=O)c1ccc2[nH]c3c(c2c1)CCCCC3,-1%,x,x,x,u,25µM*
COc1ccc(CNC(=O)CSc2ncc3c(n2)-c2cc(Cl)ccc2N(Cc2ccccc2)S3(=O)=O)cc1OC,22µM*,x,x,x,31%,0%
CCN(CC)C1=CC2=CC(=C(C#N)C#N)CCC2CC1 (stereo unspecified),3%,u,u,u,x,u
CC(=O)C1=C(C)NC(SCC(=O)c2ccc(Cl)cc2)=C(C#N)C1CC(C)C (stereo unspecified),-2%,5,3%,-2%,25µM*,-1%
